# In PMC7862700, “An all-to-all approach to the identification of sequence-specific readers for epigenetic DNA modifications on cytosine”:
# What was measured:
# Assay in all cases: DAPPL (digital affinity profiling via proximity ligation, sequencing); 10 mM Tris-HCl pH 7.5, 50 mM NaCl, 1 mM DTT, 4% glycerol, room temperature, 30 min; GST-TFs on glutathione beads, 16-mer random dsDNA library, 0.1% formaldehyde crosslink after washing; high values mean tight binding
# Conditions in all cases: protein: recombinant; tags: N-terminal GST; dsDNA, one strand shown
# ELK1 = target: T1, ELK1 (Homo sapiens, UniProt P19419 1-428)
# T1 sequence: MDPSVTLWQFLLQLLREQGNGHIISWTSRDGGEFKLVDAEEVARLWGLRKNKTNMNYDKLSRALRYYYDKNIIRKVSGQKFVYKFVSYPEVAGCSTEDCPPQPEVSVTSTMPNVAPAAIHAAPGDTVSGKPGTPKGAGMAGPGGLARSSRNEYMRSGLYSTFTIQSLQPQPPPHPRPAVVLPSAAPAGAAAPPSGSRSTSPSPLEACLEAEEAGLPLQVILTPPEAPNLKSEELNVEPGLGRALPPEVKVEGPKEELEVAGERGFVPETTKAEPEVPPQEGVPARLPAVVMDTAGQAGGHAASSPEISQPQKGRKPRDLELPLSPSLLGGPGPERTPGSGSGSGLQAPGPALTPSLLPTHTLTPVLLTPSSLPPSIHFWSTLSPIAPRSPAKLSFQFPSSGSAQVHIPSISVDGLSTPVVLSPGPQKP
# Summary of the method: (§1)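 Sequencing on an Illumina NextSeq500 followed washing, crosslinking with 0.1% formaldehyde, proximity ligation (BsaI/T4 ligase, 1 h, 37 °C) and PCR amplification of pools that had been incubated for 30 min at room temperature with 200 nmole of a random double-stranded 16-mer DNA library in Tris/NaCl/DTT/glycerol buffer. Each pool held DNA-barcoded human transcription factors, expressed in yeast as GST fusions and captured on glutathione beads, plus a tag-only sample. Binding signal is a hexamer's read frequency for a factor divided by its frequency in the tag-only sample.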
# GABPA = target: T2, GABPA (Homo sapiens, UniProt Q06546 1-454)
# T2 sequence: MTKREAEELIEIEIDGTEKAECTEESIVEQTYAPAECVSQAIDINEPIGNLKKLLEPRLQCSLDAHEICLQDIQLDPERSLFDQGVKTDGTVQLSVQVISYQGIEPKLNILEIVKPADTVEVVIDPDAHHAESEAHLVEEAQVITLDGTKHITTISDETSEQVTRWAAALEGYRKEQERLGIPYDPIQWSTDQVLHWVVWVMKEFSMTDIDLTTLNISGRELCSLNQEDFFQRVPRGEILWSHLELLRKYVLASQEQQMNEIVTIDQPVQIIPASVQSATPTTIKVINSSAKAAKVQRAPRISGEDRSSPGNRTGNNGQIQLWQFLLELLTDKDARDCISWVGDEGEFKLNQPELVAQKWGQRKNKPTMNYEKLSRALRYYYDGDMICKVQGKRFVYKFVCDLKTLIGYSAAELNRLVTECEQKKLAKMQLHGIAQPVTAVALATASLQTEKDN
# Summary of the method: as §1
# SPI1 = SPI1 (Homo sapiens, UniProt P17947 1-270)
# Summary of the method: as §1
# SPIB = SPIB (Homo sapiens, UniProt Q01892 1-262)
# Summary of the method: as §1
# CRX = CRX (Homo sapiens, UniProt O43186 1-299)
# Summary of the method: as §1
# ETS2 = target: T3, ETS2 (Homo sapiens, UniProt P15036 1-469)
# T3 sequence: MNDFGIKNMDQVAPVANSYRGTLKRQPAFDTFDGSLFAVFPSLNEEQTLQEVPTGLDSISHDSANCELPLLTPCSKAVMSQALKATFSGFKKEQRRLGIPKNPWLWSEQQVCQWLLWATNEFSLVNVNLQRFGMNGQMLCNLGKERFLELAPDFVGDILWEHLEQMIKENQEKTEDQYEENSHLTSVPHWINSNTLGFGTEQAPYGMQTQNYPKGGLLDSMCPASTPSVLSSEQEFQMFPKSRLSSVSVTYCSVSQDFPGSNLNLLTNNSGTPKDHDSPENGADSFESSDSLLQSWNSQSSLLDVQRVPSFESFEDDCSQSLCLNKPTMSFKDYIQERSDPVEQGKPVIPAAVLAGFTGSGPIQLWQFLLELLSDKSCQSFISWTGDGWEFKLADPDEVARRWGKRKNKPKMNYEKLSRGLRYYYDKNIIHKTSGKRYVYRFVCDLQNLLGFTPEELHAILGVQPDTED
# Summary of the method: as §1
# ETV3 = target: T4, ETV3 (Homo sapiens, UniProt P41162-2 1-143)
# T4 sequence: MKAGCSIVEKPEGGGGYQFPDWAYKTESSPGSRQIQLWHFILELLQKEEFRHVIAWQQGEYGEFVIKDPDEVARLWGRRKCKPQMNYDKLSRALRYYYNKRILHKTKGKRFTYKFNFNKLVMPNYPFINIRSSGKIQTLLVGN
# Summary of the method: as §1
# ETV6 = ETV6 (Homo sapiens, UniProt P41212 1-452)
# Summary of the method: as §1
# ELF1 = ELF1 (Homo sapiens, UniProt P32519 1-619)
# Summary of the method: as §1
# EHF = target: T5, EHF (Homo sapiens, UniProt Q9NZC4 1-300)
# T5 sequence: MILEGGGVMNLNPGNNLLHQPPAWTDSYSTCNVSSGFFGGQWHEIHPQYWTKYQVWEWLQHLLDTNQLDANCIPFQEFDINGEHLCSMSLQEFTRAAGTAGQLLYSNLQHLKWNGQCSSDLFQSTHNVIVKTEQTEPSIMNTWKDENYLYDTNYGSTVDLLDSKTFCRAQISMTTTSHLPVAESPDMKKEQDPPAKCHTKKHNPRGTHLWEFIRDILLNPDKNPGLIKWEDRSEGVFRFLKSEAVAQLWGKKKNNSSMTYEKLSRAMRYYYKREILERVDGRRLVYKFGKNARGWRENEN
# Summary of the method: as §1
# ELK4 = target: T6, ELK4 (Homo sapiens, UniProt P28324-2 1-405)
# T6 sequence: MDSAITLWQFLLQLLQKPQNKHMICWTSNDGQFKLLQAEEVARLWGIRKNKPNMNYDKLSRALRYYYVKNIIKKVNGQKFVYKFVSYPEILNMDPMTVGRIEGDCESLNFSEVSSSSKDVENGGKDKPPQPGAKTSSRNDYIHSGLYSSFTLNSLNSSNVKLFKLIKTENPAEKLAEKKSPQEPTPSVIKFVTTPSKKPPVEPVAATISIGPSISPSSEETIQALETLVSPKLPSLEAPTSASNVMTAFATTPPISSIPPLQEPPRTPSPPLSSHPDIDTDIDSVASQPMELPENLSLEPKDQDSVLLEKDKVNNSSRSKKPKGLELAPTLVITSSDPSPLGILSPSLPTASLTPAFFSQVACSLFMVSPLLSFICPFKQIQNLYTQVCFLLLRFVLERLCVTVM
# Summary of the method: as §1
# ETV2 = target: T7, ETV2 (Homo sapiens, UniProt O00321 1-342)
# T7 sequence: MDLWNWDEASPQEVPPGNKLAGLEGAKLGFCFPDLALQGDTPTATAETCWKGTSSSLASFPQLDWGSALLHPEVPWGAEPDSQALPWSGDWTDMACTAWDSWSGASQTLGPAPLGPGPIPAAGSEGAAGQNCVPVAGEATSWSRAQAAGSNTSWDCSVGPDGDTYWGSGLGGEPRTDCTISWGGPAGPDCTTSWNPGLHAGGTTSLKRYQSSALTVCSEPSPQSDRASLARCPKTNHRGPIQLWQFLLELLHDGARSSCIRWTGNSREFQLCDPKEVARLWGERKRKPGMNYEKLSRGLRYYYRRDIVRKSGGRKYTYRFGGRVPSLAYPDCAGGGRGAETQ
# Summary of the method: as §1
# ELF3 = target: T8, ELF3 (Homo sapiens, UniProt P78545 1-371)
# T8 sequence: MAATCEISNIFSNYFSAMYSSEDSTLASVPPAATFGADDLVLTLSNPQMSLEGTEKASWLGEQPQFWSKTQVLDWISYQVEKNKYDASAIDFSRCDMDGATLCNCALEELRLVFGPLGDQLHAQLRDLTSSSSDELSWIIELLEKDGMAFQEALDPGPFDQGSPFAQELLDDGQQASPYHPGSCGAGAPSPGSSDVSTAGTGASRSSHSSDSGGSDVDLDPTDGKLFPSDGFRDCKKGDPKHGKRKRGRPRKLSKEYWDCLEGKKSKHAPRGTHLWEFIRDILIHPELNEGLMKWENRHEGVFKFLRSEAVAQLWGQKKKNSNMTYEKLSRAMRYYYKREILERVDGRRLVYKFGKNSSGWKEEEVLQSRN
# Summary of the method: as §1
# ETV1 = ETV1 (Homo sapiens, UniProt P50549 1-477)
# Summary of the method: as §1
# SPDEF = target: T9, SPDEF (Homo sapiens, UniProt O95238 1-335)
# T9 sequence: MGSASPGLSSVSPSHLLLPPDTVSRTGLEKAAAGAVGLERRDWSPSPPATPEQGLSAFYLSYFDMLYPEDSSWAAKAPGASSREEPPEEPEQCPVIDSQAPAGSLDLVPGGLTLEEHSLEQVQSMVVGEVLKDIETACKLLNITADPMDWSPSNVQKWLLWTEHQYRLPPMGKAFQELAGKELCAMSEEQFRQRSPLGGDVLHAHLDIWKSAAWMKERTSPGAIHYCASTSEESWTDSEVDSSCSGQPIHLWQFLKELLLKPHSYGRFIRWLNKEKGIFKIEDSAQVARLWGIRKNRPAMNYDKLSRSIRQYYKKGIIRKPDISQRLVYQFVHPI
# Summary of the method: as §1
# Chain of ELF1 (P32519 whole entry): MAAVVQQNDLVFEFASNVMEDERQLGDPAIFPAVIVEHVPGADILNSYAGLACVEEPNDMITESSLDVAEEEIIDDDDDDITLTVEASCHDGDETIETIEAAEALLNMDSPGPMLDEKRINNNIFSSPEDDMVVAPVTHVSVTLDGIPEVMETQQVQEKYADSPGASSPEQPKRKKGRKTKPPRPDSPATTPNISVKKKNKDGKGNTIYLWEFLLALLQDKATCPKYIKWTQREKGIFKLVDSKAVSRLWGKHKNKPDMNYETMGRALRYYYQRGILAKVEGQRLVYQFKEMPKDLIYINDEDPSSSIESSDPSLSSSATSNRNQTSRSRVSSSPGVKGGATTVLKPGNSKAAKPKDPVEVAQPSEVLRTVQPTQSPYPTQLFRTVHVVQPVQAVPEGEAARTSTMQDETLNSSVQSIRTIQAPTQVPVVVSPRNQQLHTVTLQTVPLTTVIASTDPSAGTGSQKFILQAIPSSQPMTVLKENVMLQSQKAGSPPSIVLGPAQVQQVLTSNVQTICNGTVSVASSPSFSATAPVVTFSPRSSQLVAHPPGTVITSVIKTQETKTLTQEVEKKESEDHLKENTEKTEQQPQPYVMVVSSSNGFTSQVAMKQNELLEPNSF
# Chain of CRX (O43186 whole entry): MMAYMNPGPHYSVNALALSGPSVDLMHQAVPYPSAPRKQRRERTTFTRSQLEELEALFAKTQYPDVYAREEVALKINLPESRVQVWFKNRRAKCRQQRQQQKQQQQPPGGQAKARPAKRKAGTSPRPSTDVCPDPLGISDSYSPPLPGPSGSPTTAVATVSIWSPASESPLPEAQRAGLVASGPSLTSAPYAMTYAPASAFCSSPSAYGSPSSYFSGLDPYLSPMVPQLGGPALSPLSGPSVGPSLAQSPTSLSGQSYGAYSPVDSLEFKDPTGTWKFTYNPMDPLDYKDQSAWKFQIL
# Chain of SPIB (Q01892 whole entry): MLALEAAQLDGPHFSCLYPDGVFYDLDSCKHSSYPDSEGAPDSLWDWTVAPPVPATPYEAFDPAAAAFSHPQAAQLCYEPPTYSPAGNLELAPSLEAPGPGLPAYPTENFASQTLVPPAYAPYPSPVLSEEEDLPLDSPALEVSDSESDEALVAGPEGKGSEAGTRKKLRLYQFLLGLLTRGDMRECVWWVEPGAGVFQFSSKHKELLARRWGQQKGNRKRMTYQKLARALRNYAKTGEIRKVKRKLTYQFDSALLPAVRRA
# Chain of ETV1 (P50549 whole entry): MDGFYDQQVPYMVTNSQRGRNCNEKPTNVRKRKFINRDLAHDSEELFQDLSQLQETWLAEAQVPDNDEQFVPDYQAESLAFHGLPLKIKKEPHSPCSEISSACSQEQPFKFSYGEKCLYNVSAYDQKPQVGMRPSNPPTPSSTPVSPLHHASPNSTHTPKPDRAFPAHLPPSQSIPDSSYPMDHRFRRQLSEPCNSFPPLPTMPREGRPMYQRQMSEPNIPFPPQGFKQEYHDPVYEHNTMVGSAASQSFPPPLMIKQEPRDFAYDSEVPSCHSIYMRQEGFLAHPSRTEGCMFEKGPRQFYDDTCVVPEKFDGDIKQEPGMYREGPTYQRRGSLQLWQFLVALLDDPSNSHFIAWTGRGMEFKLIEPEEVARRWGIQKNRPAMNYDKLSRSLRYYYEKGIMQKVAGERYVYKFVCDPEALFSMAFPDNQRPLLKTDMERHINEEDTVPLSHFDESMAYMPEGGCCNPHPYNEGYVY
# Chain of ETV6 (P41212 whole entry): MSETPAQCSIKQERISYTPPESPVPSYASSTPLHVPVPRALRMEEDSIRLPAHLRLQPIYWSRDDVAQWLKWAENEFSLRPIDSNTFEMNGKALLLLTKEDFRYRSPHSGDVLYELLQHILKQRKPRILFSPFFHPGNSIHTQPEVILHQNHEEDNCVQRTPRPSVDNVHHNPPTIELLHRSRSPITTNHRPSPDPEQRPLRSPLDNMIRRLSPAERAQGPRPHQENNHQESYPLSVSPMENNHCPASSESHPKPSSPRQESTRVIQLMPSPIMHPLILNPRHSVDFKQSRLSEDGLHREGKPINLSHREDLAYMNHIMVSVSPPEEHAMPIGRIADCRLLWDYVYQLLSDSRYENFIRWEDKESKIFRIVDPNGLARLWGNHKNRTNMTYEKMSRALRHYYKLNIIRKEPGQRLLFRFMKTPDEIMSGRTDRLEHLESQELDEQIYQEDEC
sequence,measurement,setting,value
ATAACG,binding signal,ELK1,"1.04 fold enrichment (6-mer frequency, TF over GST control)"
same,binding signal,GABPA,"1 fold enrichment (6-mer frequency, TF over GST control)"
same,binding signal,SPI1,"1.01 fold enrichment (6-mer frequency, TF over GST control)"
same,binding signal,SPIB,"1.01 fold enrichment (6-mer frequency, TF over GST control)"
same,binding signal,CRX,"1 fold enrichment (6-mer frequency, TF over GST control)"
same,binding signal,ETS2,"1.05 fold enrichment (6-mer frequency, TF over GST control)"
same,binding signal,ETV3,"1.05 fold enrichment (6-mer frequency, TF over GST control)"
same,binding signal,ETV6,"1.03 fold enrichment (6-mer frequency, TF over GST control)"
GATACC,binding signal,ELF1,"1.04 fold enrichment (6-mer frequency, TF over GST control)"
same,binding signal,EHF,"1 fold enrichment (6-mer frequency, TF over GST control)"
same,binding signal,ELK4,"1.01 fold enrichment (6-mer frequency, TF over GST control)"
same,binding signal,ETV2,"1 fold enrichment (6-mer frequency, TF over GST control)"
same,binding signal,ELF3,"1 fold enrichment (6-mer frequency, TF over GST control)"
same,binding signal,ETV1,"1 fold enrichment (6-mer frequency, TF over GST control)"
same,binding signal,SPDEF,"1.04 fold enrichment (6-mer frequency, TF over GST control)"
TCAGTA,binding signal,ELF1,"1.01 fold enrichment (6-mer frequency, TF over GST control)"
same,binding signal,ELK4,"1.01 fold enrichment (6-mer frequency, TF over GST control)"
same,binding signal,ETV2,"1.03 fold enrichment (6-mer frequency, TF over GST control)"
same,binding signal,ELF3,"1.08 fold enrichment (6-mer frequency, TF over GST control)"
same,binding signal,CRX,"1.07 fold enrichment (6-mer frequency, TF over GST control)"
same,binding signal,ETV3,"1.03 fold enrichment (6-mer frequency, TF over GST control)"
